The values that follow come from PMC4336329 (PLoS ONE, 2015).

The structures appear in SMILES notation. Hit rate of the full screen: of about 310,000 compounds, about 14,000 (4.5%) showed an effect of 50% or more. The effect is printed as a negative number. The entries come from a sample that favours strong results as a whole.
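Also: peak tail current of the secondary pulse compared with the same well before compound.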

For this test, the target named is human ether-à-go-go-related gene (hERG) potassium channel (human, UniProt Q12809). Description: primary screen, population patch clamp on CHO cells stably expressing hERG; higher = less effect of the substance.
Chain of human ether-à-go-go-related gene (hERG) potassium channel (Q12809 whole entry, looked up): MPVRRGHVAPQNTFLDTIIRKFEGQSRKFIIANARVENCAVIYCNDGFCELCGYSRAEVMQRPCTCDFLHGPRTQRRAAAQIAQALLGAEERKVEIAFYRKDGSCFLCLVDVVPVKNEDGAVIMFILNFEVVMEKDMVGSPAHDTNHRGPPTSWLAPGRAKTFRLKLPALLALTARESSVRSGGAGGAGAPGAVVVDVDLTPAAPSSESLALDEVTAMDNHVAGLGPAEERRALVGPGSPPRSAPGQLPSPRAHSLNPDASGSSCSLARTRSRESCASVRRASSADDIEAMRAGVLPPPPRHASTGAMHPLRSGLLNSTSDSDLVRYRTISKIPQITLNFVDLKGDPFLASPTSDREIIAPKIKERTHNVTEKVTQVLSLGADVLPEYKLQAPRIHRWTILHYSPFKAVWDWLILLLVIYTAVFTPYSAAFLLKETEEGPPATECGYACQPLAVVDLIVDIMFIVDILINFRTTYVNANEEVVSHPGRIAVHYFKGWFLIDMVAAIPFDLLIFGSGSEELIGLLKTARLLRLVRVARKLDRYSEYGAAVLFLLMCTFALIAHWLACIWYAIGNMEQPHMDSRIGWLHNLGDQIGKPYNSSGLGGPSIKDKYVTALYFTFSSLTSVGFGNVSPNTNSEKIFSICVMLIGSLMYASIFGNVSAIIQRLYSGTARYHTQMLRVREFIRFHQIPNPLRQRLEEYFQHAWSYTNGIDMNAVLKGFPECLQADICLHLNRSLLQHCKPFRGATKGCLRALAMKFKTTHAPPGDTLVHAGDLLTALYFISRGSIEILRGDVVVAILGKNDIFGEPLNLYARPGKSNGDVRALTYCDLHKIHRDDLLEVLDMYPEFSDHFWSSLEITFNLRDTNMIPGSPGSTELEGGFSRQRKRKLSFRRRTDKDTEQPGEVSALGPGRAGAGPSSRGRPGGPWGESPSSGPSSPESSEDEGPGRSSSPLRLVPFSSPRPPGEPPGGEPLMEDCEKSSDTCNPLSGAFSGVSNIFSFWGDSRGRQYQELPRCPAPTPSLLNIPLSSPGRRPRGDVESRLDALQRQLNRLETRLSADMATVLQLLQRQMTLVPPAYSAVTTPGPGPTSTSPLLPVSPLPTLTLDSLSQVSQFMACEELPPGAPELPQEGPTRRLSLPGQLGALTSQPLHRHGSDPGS
On to `Cc1cccc(NC(=O)CSc2nnc(C)c(C)n2)c1`, for which the “hERG current change (%, negative = inhibition) at 10uM” value is listed as 15.3%. As for `COc1ccsc1NC(=O)OCc1ccc(Cl)cc1`, the “hERG current change (%, negative = inhibition) at 10uM” value is given as -77.8%. The result for `COc1ccc(-c2ccc(Nc3ccc(S(=O)(=O)N4CCCC4)cc3)nn2)cc1OC` reads 6.55%; that for `NC(=O)CSc1nnc(-c2ccccc2Br)n1-c1cccc(C(F)(F)F)c1`, -11.9%.

As for `Cc1c(C(=O)N2CCCc3ccccc32)oc2ccc(S(=O)(=O)N3CCOCC3)cc12`, the “hERG current change (%, negative = inhibition) at 10uM” value was found to be -44.2%. In the case of `COc1ccccc1C(=O)Nc1ccnn1C1CCN(C(C)CSC)CC1` (centres unmarked), the “hERG current change (%, negative = inhibition) at 10uM” value was -67%. For the compound `Cc1cccc(NC(=O)OC2CN3CCC2CC3)c1` (centres unmarked), the “hERG current change (%, negative = inhibition) at 10uM” value is -9.77%.

Consider `CCN(CC)C(=O)Cn1cc(C(=O)C(=O)NCCCn2ccnc2)c2ccccc21`, for which the “hERG current change (%, negative = inhibition) at 10uM” value was 27.8%. In the case of `CCOCCCNC(=O)C1CCN(Cc2cccc(OCc3ccccc3)c2)CC1.O=C(O)C(=O)O` it was -14.1%; in that of `CCCNC(=O)c1onc(CSc2ccc(F)cc2)c1C(=O)NCCC`, 5.35%.

Consider `O=C(c1ccccc1)N1CCN(c2nc3ccc([N+](=O)[O-])cc3s2)CC1`, for which the “hERG current change (%, negative = inhibition) at 10uM” value is listed as -55.4%. As for `O=CN1CCN(C(=O)CN2C(=O)c3ccccc3C2=O)CC1`, the “hERG current change (%, negative = inhibition) at 10uM” value was 10.5%.

For `CNC(=O)COc1ccc2oc3c(c2c1)CCCC3`, the “hERG current change (%, negative = inhibition) at 10uM” value is on record as 9.14%. In the case of `COc1cc(/C=C2/C(=N)N3C=CSC3=NC2=O)ccc1OCCCOc1cc(C)ccc1C` it was 2.54%; in that of `Fc1ccccc1-c1[nH]ncc1-c1nnnn1-c1ccccc1`, 5.39%; in that of `CCc1ccc(-n2c(SCc3cc(=O)n4cc(Br)ccc4n3)nc3[nH]ncc3c2=O)cc1`, -51%. For the compound `COc1ccc(C[C@H]2CN3C(=NC[C@@H]3C(C)C)N2CCNC(=O)c2ccc(C)c(Br)c2)cc1`, the “hERG current change (%, negative = inhibition) at 10uM” value is on record as -79%. In the case of `COc1ccc(C(=O)NCCN2CCCC2)cc1.Cl` it was 3.56%; in that of `Cc1cccc(-n2c(SCC(N)=O)nnc2-c2ccco2)c1`, -1.07%; in that of `O=C(NCC1CCCN1S(=O)(=O)c1cccs1)c1ccc([N+](=O)[O-])cc1` (centres unmarked), -55.2%. Regarding `CCOc1ccc(NC(=NCc2ccc3c(c2)OCO3)SC2CC(=O)N(c3ccc(OCC)cc3)C2=O)cc1` (centres unmarked), the “hERG current change (%, negative = inhibition) at 10uM” value was -1.29%.

As for `O=C(CCS(=O)(=O)c1cccc2nsnc12)N1CCN(c2ccccc2F)CC1`, the “hERG current change (%, negative = inhibition) at 10uM” value was -30.3%. In the case of `COc1ccc(CN2CCC(C(=O)Nc3ccc(Oc4cccnc4)cc3)CC2)cc1`, the “hERG current change (%, negative = inhibition) at 10uM” value was -69.3%. In the case of `COc1ccc(N2CC(C(=O)N[C@@H](C)C(=O)NC3CCCC3)CC2=O)cc1` (some centres unmarked) it was 15.7%; in that of `CCOc1ccc(/C=C2\SC(=S)N(CCCC(=O)NCCCN3CCOCC3)C2=O)cc1`, -4.5%; in that of `O=P(O)(OCc1ccccc1)OCc1ccccc1`, 12.1%. Consider `Cc1cc(C)c(C)c(OCC(=O)N2CCN(c3ccccn3)CC2)c1`, for which the “hERG current change (%, negative = inhibition) at 10uM” value was -33.6%. In the case of `CCOc1ccc(N2CC(C(=O)NCCc3ccc(S(N)(=O)=O)cc3)CC2=O)cc1` (centres unmarked) it was 12.1%. The result for `COc1cc(C(=O)NCC2(N3CCCCC3)CCCCC2)ccc1OCC(=O)N1CCOCC1` reads -3.67%. The result for `Cc1ccc2[nH]c(=O)c(CN(Cc3ccc4c(c3)OCO4)Cc3nnnn3C3CCCC3)cc2c1` reads 4.66%. `CN1CCN(S(=O)(=O)c2ccc(=O)[nH]c2)CC1`: the “hERG current change (%, negative = inhibition) at 10uM” value was 7.85%. In the case of `CC(CCc1ccccc1)NC(=O)CN1CCN(Cc2ccc(Cl)cc2)C1=O` (centres unmarked) it was -53.2%; in that of `CC1(C)CC(=O)c2c(Cc3ccccc3)noc2C1`, 12.1%; in that of `N#Cc1ccc(OCC(=O)Nc2ccc3[nH]c(=O)[nH]c3c2)cc1`, -4.57%. For `CC(C)CCNC(=O)C1CCN(C(=O)N(C)C)CC1`, the “hERG current change (%, negative = inhibition) at 10uM” value is reported as 14.5%. On to `NC(=O)N/N=C/c1cn(-c2ccccc2)nc1-c1cccs1`, for which the “hERG current change (%, negative = inhibition) at 10uM” value is given as -38.8%.

With `Cc1ccccc1C(=O)Nc1ccnn1C1CCN(Cc2ccc(CO)o2)CC1`, the “hERG current change (%, negative = inhibition) at 10uM” value was -1.16%. The result for `COc1ccc(CN2CCC(C(=O)N(C)CCc3ccc(OC)c(OC)c3)CC2)c(OC)c1.O=C(O)C(=O)O` reads -44.9%; that for `Cc1ccc(C)c(NC(=S)N2CCN(Cc3ccccc3)CC2)c1`, 11.2%. The result for `CCCS(=O)(=O)N1CCCC(C(=O)NCCCN2CCN(c3ccccc3F)CC2)C1` (centres unmarked) reads -21.1%; that for `Cc1nn(Cc2ccc(Cl)cc2Cl)c(C)c1NC(=O)Cn1nc([N+](=O)[O-])c(Cl)c1C`, 1.33%. In the case of `O=C(N/N=C/c1ccco1)c1cc(-c2cccc3ccccc23)n[nH]1` it was 7.01%; in that of `Cn1c2c(c(=O)[nH]c1=O)C(c1ccc(O)cc1)C1=C(N2)c2ccccc2C1=O` (centres unmarked), -5.73%; in that of `COc1ccc(C2=NNC(c3ccco3)=Nc3ccc(F)cc32)cc1`, -10.8%.
